Data published in the supplement of paper PMC6555819.

How the values were obtained:
Assay in all cases: PBM binding z-score (relative to random genomic background probes); higher = stronger binding; sequences stand for … in GC…GCGATTGACAGCGTAGAATGAAGG
[1] = system: FXR:RXRa (NR concentration 270 nM, RXRa partner concentration 90 nM)
Procedure, shortened: (§1)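 For binding z-scores, the reference was random background probes on custom Agilent 4×180K protein-binding microarrays. These arrays were incubated 1 h with ligand-free nuclear receptor dimers in PBS pH 7.4, 2% milk, 0.02% Triton X-100, 1 mM DTT, 0.2 mg/mL BSA and 0.4 mg/ml salmon testes DNA. Fluorescence was scanned after antibody detection of each partner (one per run) and regression-normalized.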

[2] = system: LXRa:RXRa (NR concentration 270 nM, RXRa partner concentration 90 nM)
Procedure, shortened: as §1

[3] = system: LXRa homodimer (NR concentration 270 nM)
Procedure, shortened: as §1

[4] = system: LXRb:RXRa (NR concentration 270 nM, RXRa partner concentration 90 nM)
Procedure, shortened: as §1

[5] = system: LXRb homodimer (NR concentration 270 nM)
Procedure, shortened: as §1

[6] = system: PPARa:RXRa (NR concentration 270 nM, RXRa partner concentration 90 nM)
Procedure, shortened: as §1

[7] = system: PPARg:RXRa (NR concentration 180 nM, RXRa partner concentration 90 nM)
Procedure, shortened: as §1

[8] = system: PPARg:RXRa 270nM:90nM, anti-RXR (NR concentration 270 nM, RXRa partner concentration 90 nM)
Procedure, shortened: as §1

[9] = system: PPARg:RXRa 30nM:10nM, anti-RXR (NR concentration 30 nM, RXRa partner concentration 10 nM)
Procedure, shortened: as §1

[10] = system: PPARg:RXRa 90nM:30nM, anti-RXR (NR concentration 90 nM, RXRa partner concentration 30 nM)
Procedure, shortened: as §1

[11] = system: PPARg:RXRa DBDmut IVT, anti-RXR (DBD mutation: RXRa K156A/R161A, NR concentration 270 nM, RXRa partner concentration 90 nM)
Procedure, shortened: as §1

[12] = system: PPARg:RXRa IVT, anti-PPARg (NR concentration 270 nM, RXRa partner concentration 90 nM)
Procedure, shortened: as §1

[13] = system: PPARg DBDmut:RXRa IVT, anti-PPARg (DBD mutation: PPARg1 K132A/R137A, NR concentration 270 nM, RXRa partner concentration 90 nM)
Procedure, shortened: as §1

[14] = system: PPARg DBDmut IVT, anti-PPARg (DBD mutation: PPARg1 K132A/R137A, NR concentration 270 nM)
Procedure, shortened: as §1

[15] = system: PPARg homodimer (NR concentration 180 nM)
Procedure, shortened: as §1

[16] = system: PXR:RXRa (NR concentration 270 nM, RXRa partner concentration 90 nM)
Procedure, shortened: as §1

[17] = system: PXR homodimer (NR concentration 270 nM)
Procedure, shortened: as §1

[18] = system: RARa:RXR (NR concentration 270 nM, RXRa partner concentration 90 nM)
Procedure, shortened: as §1

[19] = system: RARa homodimer (NR concentration 270 nM)
Procedure, shortened: as §1

[20] = system: RARb:RXRa (NR concentration 270 nM, RXRa partner concentration 90 nM)
Procedure, shortened: as §1

Row | Sequence | PBM binding z-score [1] | PBM binding z-score [2] | PBM binding z-score [3] | PBM binding z-score [4] | PBM binding z-score [5] | PBM binding z-score [6] | PBM binding z-score [7] | PBM binding z-score [8] | PBM binding z-score [9] | PBM binding z-score [10] | PBM binding z-score [11] | PBM binding z-score [12] | PBM binding z-score [13] | PBM binding z-score [14] | PBM binding z-score [15] | PBM binding z-score [16] | PBM binding z-score [17] | PBM binding z-score [18] | PBM binding z-score [19] | PBM binding z-score [20]
1 | AGAATGAGGTTAAGATCAGGGACACAGAATACAT | 2.45 | 2.04 | 0.0815 | 1.81 | 0.324 | 3.55 | 2.54 | 2.39 | 0.988 | 1.85 | 3.45 | 3.13 | 1.64 | 0.953 | 1.01 | 1.54 | 0.664 | 2.14 | 1.57 | 2.23
2 | ATCTCTAGGTAAAGATAGATCAGTGAATGCAAAT | 0.447 | 0.581 | 0.166 | 0.000708 | 0.387 | 0.00369 | 0.763 | 0.278 | 0.36 | 0.457 | 1.89 | 1.61 | 0.429 | 1.24 | -0.283 | -0.396 | 0.0363 | -0.0575 | 1.14 | -0.27
3 | ACTAGCAGGCCAAGGGTCACTAAAGATTAGTCCG | 2.25 | 3.51 | -0.00755 | 2.66 | -0.174 | 4.34 | 8.06 | 7.21 | 6.64 | 7.61 | 1.3 | 3.86 | 0.0188 | -0.44 | 2 | 3 | -0.139 | 3.97 | 0.15 | 3.42
4 | TCTAGAAGGCCAGAGGGTCACTCAAGAGGTACGG | 1.32 | 1.11 | -0.432 | 1.28 | -0.671 | 2.5 | 1.33 | 2.98 | 3.24 | 3.02 | 1.75 | 0.693 | -0.301 | 0.186 | 1.22 | 1.64 | 0.0475 | 2.54 | 0.19 | 2.68
5 | CATACAGGGTCAGCTAGGCTAGAGTAGGGACGGC | 4.44 | 2.68 | -0.0896 | 2.06 | -0.0361 | 4.12 | 3.06 | 2.93 | 0.539 | 2.03 | 1.19 | 2.32 | 0.769 | 0.0787 | 1.21 | 1.85 | -0.333 | 2.72 | 0.409 | 3.96
6 | TCGAGTAGCTTAGTCGGGGCATTCAGCCAACATA | -0.445 | -0.555 | -0.699 | -0.343 | -0.785 | -0.102 | -0.707 | -0.0775 | 0.66 | 0.255 | 0.289 | -0.763 | -1.22 | -0.887 | -1.34 | -0.503 | -1.1 | -0.495 | -0.83 | -0.355
7 | GCAATTAGTTGAAAGGGCAACCGAATGATTCTCG | 0.0908 | 0.491 | 0.0352 | 0.496 | -0.314 | 2.69 | 3.22 | 5.14 | 3.49 | 5.31 | 0.317 | 1.39 | 0.151 | 0.483 | 0.967 | 0.692 | 0.161 | 1.46 | 1.18 | 2.15
8 | CCACACAGGTGAGAAGGTAACTCAGCCTCGATTA | 0.187 | 0.0665 | 0.368 | 0.214 | -0.197 | 0.855 | 0.76 | 0.577 | -0.223 | 0.451 | 1.42 | 0.872 | -0.137 | -0.56 | 1.35 | 0.0866 | 0.0622 | 0.524 | 0.47 | 0.709
9 | ACTATTAGTTGAGACGAGGCCAACCGATAGGTTG | 0.859 | 0.188 | 0.0694 | -0.0266 | 0.238 | 0.13 | 0.24 | -0.0513 | -0.341 | -0.176 | -0.553 | 0.338 | -0.0845 | 1.03 | 0.634 | 0.673 | 0.177 | 0.671 | 0.555 | 0.81
10 | CCTACTGGGCCACGAAAGGTCATTGGTTCAGTGA | 3.88 | 5.26 | 5.57 | 4.37 | 0.215 | 4.79 | 4.66 | 4.86 | 2.43 | 4.48 | 5.54 | 5.88 | -0.165 | -0.319 | 3.95 | 5.47 | 3.04 | 5.74 | 0.693 | 3.96
11 | ACTCGGAGGACAAAGGTCAGAGCAACGCCAGTGA | 4.23 | 4.45 | 1.56 | 3.47 | 0.134 | 5.14 | 7.86 | 7.16 | 6.17 | 7.18 | 0.873 | 3.67 | 0.771 | -0.247 | 2.78 | 3.99 | 0.422 | 5.03 | 0.859 | 4.58
12 | GTACCAAGGTGAATAGGTCCTTGATGAGTAGGCG | 0.104 | 0.0189 | -0.541 | -0.255 | -0.745 | 1.27 | 0.918 | 0.908 | 0.0599 | 0.237 | 1.68 | 1.9 | -0.22 | -0.0495 | 0.461 | -0.118 | -0.138 | 0.337 | 0.144 | 1.23
13 | TATACAGGGTCAACGGCCAGAGTACGAATGTCGA | 6.91 | 5.76 | 2.15 | 4.65 | 2.1 | 5.54 | 6.79 | 6 | 3.43 | 5.19 | 2.91 | 4.6 | 4.74 | 3.03 | 4.05 | 3.93 | 0.74 | 5.15 | 1.33 | 4.52
14 | GATACAGGGTCAGTTAGAGGCCAGAGTATGGAAA | 4.02 | 2.54 | 0.247 | 2.39 | 0.0768 | 3.64 | 2.24 | 2.27 | 0.448 | 1.45 | 1.02 | 1.82 | 0.545 | 0.433 | 2.89 | 2.85 | 1.17 | 3.86 | 0.673 | 3.77
